Assay results reported in PubChem BioAssay AID1159580 (chemical genetic matrix, 2015).
In all, about 5,500 compounds went through this assay and about 2,000 (36%) were called active. Roughly 18% stayed inconclusive and do not appear here. No stated cut-off is given here; in the data, active means normalized growth mostly below about 0.91 (no sharp cut-off); inconclusive means no clear call, values can overlap the other calls; inactive means mostly above about 0.92. This is one part of the list.

Experiment: chemical genetic growth profiling, strain panel (AID 1159580);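 further: tested at 20 µM; growth read once vehicle control cultures reached saturation at 30 °C; 1 = growth at the plate median or of vehicle wells; lower values mean less growth of the strain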
Conditions: growth OD
[1] = S. cerevisiae deletion strains, locus YDL101C, strain DUN1, hits give low values
[2] = S. cerevisiae deletion strains, locus YHR030C, strain SLT2, hits give low values

Measured: normalized growth

Cc1ccc(S(=O)(=O)CCSC2=CC(=O)CC(C)(C)S2)cc1
inactive: S. cerevisiae deletion strains, locus YAR019C, strain CDC15, hits give low values 1.01 | S. cerevisiae deletion strains, locus YBL105C, strain PKC1, hits give low values 0.987 | S. cerevisiae deletion strains, locus YBR135W, strain CKS1, hits give low values 1 | S. cerevisiae deletion strains, locus YBR136W, strain MEC1, hits give low values 1 | S. cerevisiae deletion strains, locus YBR160W, strain CDC28, hits give low values 0.998 | S. cerevisiae deletion strains, locus YDL017W, strain CDC7, hits give low values 0.998 | S. cerevisiae deletion strains, locus YDL028C, strain MPS1, hits give low values 1 | [1] 1 | S. cerevisiae deletion strains, locus YDL108W, strain KIN28, hits give low values 1 | S. cerevisiae deletion strains, locus YDL132W, strain cdc53, hits give low values 1 | S. cerevisiae deletion strains, locus YDL214C, strain PRR2, hits give low values 0.98 | S. cerevisiae deletion strains, locus YDR052C, strain DBF4, hits give low values 1 | S. cerevisiae deletion strains, locus YDR054C, strain cdc34, hits give low values 0.998 | S. cerevisiae deletion strains, locus YDR226W, strain ADK1, hits give low values 0.994 | S. cerevisiae deletion strains, locus YDR477W, strain SNF1, hits give low values 0.974 | S. cerevisiae deletion strains, locus YER123W, strain YCK3, hits give low values 0.924 | S. cerevisiae deletion strains, locus YER133W, strain GLC7, hits give low values 0.895 | S. cerevisiae deletion strains, locus YFL009W, strain cdc4, hits give low values 0.997 | S. cerevisiae deletion strains, locus YFL029C, strain CAK1, hits give low values 1.01 | S. cerevisiae deletion strains, locus YFR003C, strain YPI1, hits give low values 0.997 | S. cerevisiae deletion strains, locus YFR019W, strain FAB1, hits give low values 0.905 | S. cerevisiae deletion strains, locus YFR028C, strain CDC14, hits give low values 0.998 | S. cerevisiae deletion strains, locus YGR040W, strain KSS1, hits give low values 0.948 | S. cerevisiae deletion strains, locus YGR052W, strain FMP48, hits give low values 0.987 | S. cerevisiae deletion strains, locus YGR092W, strain DBF2, hits give low values 1 | [2] 0.987 | S. cerevisiae deletion strains, locus YHR079C, strain IRE1, hits give low values 1.06 | S. cerevisiae deletion strains, locus YHR082C, strain KSP1, hits give low values 1.08 | S. cerevisiae deletion strains, locus YHR205W, strain SCH9, hits give low values 0.988 | S. cerevisiae deletion strains, locus YIL147C, strain SLN1, hits give low values 0.997 | S. cerevisiae deletion strains, locus YJL095W, strain BCK1, hits give low values 0.948 | S. cerevisiae deletion strains, locus YJL128C, strain PBS2, hits give low values 1.02 | S. cerevisiae deletion strains, locus YJL157C, strain FAR1, hits give low values 0.973 | S. cerevisiae deletion strains, locus YJR016C, strain ILV3, hits give low values 0.999 | S. cerevisiae deletion strains, locus YJR066W, strain TOR1 (second series), hits give low values 0.892 | S. cerevisiae deletion strains, locus YJR066W, strain TOR1, hits give low values 1.04 | S. cerevisiae deletion strains, locus YKL048C, strain ELM1, hits give low values 0.985 | S. cerevisiae deletion strains, locus YKL067W, strain YNK1, hits give low values 0.987 | S. cerevisiae deletion strains, locus YKL101W, strain HSL1, hits give low values 0.995 | S. cerevisiae deletion strains, locus YKL193C, strain SDS22, hits give low values 1 | S. cerevisiae deletion strains, locus YKL203C, strain TOR2, hits give low values 0.978 | S. cerevisiae deletion strains, locus YLR113W, strain HOG1, hits give low values 1.05 | S. cerevisiae deletion strains, locus YLR133W, strain CKI1, hits give low values 0.963 | S. cerevisiae deletion strains, locus YLR403W, strain SFP1, hits give low values 0.95 | S. cerevisiae deletion strains, locus YML070W, strain DAK1, hits give low values 0.965 | S. cerevisiae deletion strains, locus YMR001C, strain CDC5, hits give low values 0.999 | S. cerevisiae deletion strains, locus YMR205C, strain PFK2 (second series), hits give low values 0.974 | S. cerevisiae deletion strains, locus YMR277W, strain FCP1, hits give low values 1 | S. cerevisiae deletion strains, locus YNL006W, strain LST8, hits give low values 0.996 | S. cerevisiae deletion strains, locus YNL020C, strain ARK1, hits give low values 0.979 | S. cerevisiae deletion strains, locus YNL161W, strain CBK1, hits give low values 1 | S. cerevisiae deletion strains, locus YNL183C, strain NPR1, hits give low values 1.02 | S. cerevisiae deletion strains, locus YNL207W, strain RIO2, hits give low values 1 | S. cerevisiae deletion strains, locus YNL222W, strain SSU72, hits give low values 1 | S. cerevisiae deletion strains, locus YNL307C, strain MCK1 (second series), hits give low values 0.977 | S. cerevisiae deletion strains, locus YOL078W, strain AVO1, hits give low values 0.997 | S. cerevisiae deletion strains, locus YOL136C, strain PFK27, hits give low values 0.929 | S. cerevisiae deletion strains, locus YOR061W, strain CKA2, hits give low values 0.969 | S. cerevisiae deletion strains, locus YOR119C, strain RIO1, hits give low values 0.996 | S. cerevisiae deletion strains, locus YOR231W, strain MKK1, hits give low values 0.968 | S. cerevisiae deletion strains, locus YOR329C, strain SCD5, hits give low values 1 | S. cerevisiae deletion strains, locus YPL031C, strain PHO85, hits give low values 0.961 | S. cerevisiae deletion strains, locus YPL153C, strain RAD53, hits give low values 0.959 | S. cerevisiae deletion strains, locus YPL204W, strain HRR25, hits give low values 0.912 | S. cerevisiae deletion strains, locus YPL209C, strain IPL1, hits give low values 0.998 | S. cerevisiae deletion strains, locus YPL256C, strain CLN2, hits give low values 1.09 | S. cerevisiae deletion strains, locus YPR025C, strain CCL1, hits give low values 1 | S. cerevisiae deletion strains, locus YPR106W, strain ISR1, hits give low values 1.01 | S. cerevisiae deletion strains, locus YPR111W, strain DBF20, hits give low values 0.999 | S. cerevisiae deletion strains, strain NNK1, hits give low values 1.03 | S. cerevisiae deletion strains, strain TSCII, hits give low values 1

CC(=O)c1sc(SCc2ccc(Cl)cc2)c2c1CC(C)(C)CC2=O
inactive: S. cerevisiae deletion strains, locus YAL013W, strain DEP1, hits give low values 0.97 | S. cerevisiae deletion strains, locus YBR229C, strain ROT2, hits give low values 1.06 | [1] 1.01 | S. cerevisiae deletion strains, locus YDL134C, strain PPH21, hits give low values 0.976 | S. cerevisiae deletion strains, locus YDR150W, strain NUM1, hits give low values 0.954 | S. cerevisiae deletion strains, locus YEL061C, strain CIN8, hits give low values 1.07 | S. cerevisiae deletion strains, locus YGR078C, strain PAC10, hits give low values 1 | [2] 0.793 | S. cerevisiae deletion strains, locus YHR087W, strain rtc3, hits give low values 1 | S. cerevisiae deletion strains, locus YJR043C, strain POL32, hits give low values 0.987 | S. cerevisiae deletion strains, locus YJR075W, strain HOC1, hits give low values 1.05 | S. cerevisiae deletion strains, locus YKL190W, strain CNB1, hits give low values 0.966 | S. cerevisiae deletion strains, locus YLR039C, strain RIC1, hits give low values 0.938 | S. cerevisiae deletion strains, locus YLR058C, strain SHM2 (second series), hits give low values 1.01 | S. cerevisiae deletion strains, locus YLR085C, strain ARP6, hits give low values 1.02 | S. cerevisiae deletion strains, locus YLR262C, strain YPT6, hits give low values 0.941 | S. cerevisiae deletion strains, locus YML094W, strain GIM5, hits give low values 1.01 | S. cerevisiae deletion strains, locus YMR219W, strain ESC1, hits give low values 1.03 | S. cerevisiae deletion strains, locus YMR263W, strain SAP30, hits give low values 0.936 | S. cerevisiae deletion strains, locus YMR307W, strain GAS1, hits give low values 1.03 | S. cerevisiae deletion strains, locus YNL128W, strain TEP1, hits give low values 0.981 | S. cerevisiae deletion strains, locus YNL153C, strain GIM3, hits give low values 0.971 | S. cerevisiae deletion strains, locus YNL298W, strain CLA4 (second series), hits give low values 0.952 | S. cerevisiae deletion strains, locus YNL322C, strain KRE1, hits give low values 0.993 | S. cerevisiae deletion strains, locus YNR030W, strain Alg12, hits give low values 0.941 | S. cerevisiae deletion strains, locus YPL055C, strain LGE1, hits give low values 1.12 | S. cerevisiae deletion strains, locus YPL241C, strain CIN2, hits give low values 0.907 | S. cerevisiae deletion strains, locus YPR135W, strain CTF4, hits give low values 0.819 | S. cerevisiae strains, strain wild type, hits give low values 0.955
